Assay results reported in PubChem BioAssay (Tox21).
“And” between values parts separate entries of the source, which are not always exact repeats. Equal entries are not always repeated. Results filed as inconclusive are left out. A call without a number means that no potency is given here. The source made the active and inactive calls. Unless noted, the call rests on the fitted dose curve; in most records, active means well fitted curve in the direction sought with a large enough effect in the repeat runs; inconclusive means weak or mixed curves; inactive means no such curve, though single readings can be large; an effect the other way counts as inactive or inconclusive. Positions of bridges follow the written chain, without caps; N, C: chain ends. Non-standard residues stand in square brackets, D forms with d. Residues, ends and D or L forms follow the SMILES beside them. *: point of attachment. X1 = CC[C@@H](C)[C@@H](N)C1=N[C@H](C(=O)*)CS1; d(aIle) = CC[C@H](C)[C@@H](N)C(=O)O; dOrn = NCCC[C@@H](N)C(=O)O

Columns and labels:
[1] = qHTS assay for small molecule agonists of the p53 signaling pathway (AID 651631; calls by dose curve; further: nearly all actives have a fitted effect of over 15% in size; further: potency means the concentration at half of the fitted maximal effect)
Procedure, shortened: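 Beta-lactamase reporter activity under p53 response elements was quantified in HCT-116 cells by FRET fluorescence, following 16 h incubation with test compounds at 37 °C and 2 h substrate development at room temperature.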

[2] = qHTS assay for small molecules that induce genotoxicity in human embryonic kidney cells expressing luciferase-tagged ATAD5 (AID 651632); further: nearly all actives have a fitted effect of over 15% in size
Procedure, shortened: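 Luminescent reporter readout, HEK293T ATAD5-luc line: 16 hr drug exposure (37C, 5% CO2) followed by Amplite, 30 min RT.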

[3] = qHTS assay for small molecule agonists of the p53 signaling pathway - cell viability (AID 651633; calls by dose curve;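 further: p53RE-bla HCT reporter cells with a stable beta-lactamase p53 reporter; series mostly up to about 83 µM; nearly all actives have a fitted effect of over 30% in size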)
Procedure, shortened: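 p53RE-bla cells were treated with compound for 16 hours at 37 C. Cytotoxicity was then measured as CellTiter-Glo luminescence after 30 min at room temperature.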

[4] = qHTS assay for small molecules that induce genotoxicity in human embryonic kidney cells expressing luciferase-tagged ATAD5 - cell viability (AID 651634; calls by dose curve; further: nearly all actives have a fitted effect of over 25% in size; further: potency means the concentration at half of the fitted maximal effect)
Procedure, shortened: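 Viability read: CellTiter-Fluor fluorescence, 30 min at 37C. Cells: HEK293T, luciferase-tagged ATAD5. Exposure: 15.5 hr, 37C, 5% CO2, compound or DMSO vehicle.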

[5] = qHTS assay for small molecule disruptors of the mitochondrial membrane potential - cell viability (AID 720634; calls by dose curve;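 further: human HepG2 liver cancer cells; series mostly up to about 83 µM; nearly all actives have a fitted effect of over 20% in size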)
Procedure, shortened: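 HepG2, 1 hr compound, 37 C. ATP luminescence via CellTiter-Glo, 30 min RT, same well as m-MPI.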

[6] = qHTS assay for small molecule disruptors of the mitochondrial membrane potential (AID 720635)
Procedure, shortened: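 HepG2 cells exposed to compound 1 hr at 37C, then Mito-MPS dye 30 min. Ratio read of aggregate (540/590 nm) versus monomer (490/535 nm) fluorescence.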

[7] = qHTS assay to test for compound auto fluorescence at 590 nm (red) in HepG2 cells (AID 720674)
Procedure, shortened: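 HepG2 cells, 2,000 per well in MEM with 10% FBS, attached overnight at 37 C, then got 23 nL compound or DMSO. After 1 hr at 37 C, 5% CO2, red fluorescence was read at 540/590 nm against Rose Bengal sodium as reference.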

[8] = qHTS assay to test for compound auto fluorescence at 535 nm (green) in HepG2 cells (AID 720675)
[9] = qHTS assay to test for compound auto fluorescence at 460 nm (blue) in HEK293 cells (AID 720678)
Procedure, shortened: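 Measured: blue fluorescence (Ex 405/Em 460 nm) of compound-treated HEK293 cells, incubated overnight at 37C with 5% CO2 and scaled to triamterene equivalents.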

[10] = qHTS assay to test for compound auto fluorescence at 590 nm (red) in HEK293 cells (AID 720679)
Procedure, shortened: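 Using HEK293 cells at 2,000 per well, the screen added 23 nL of each compound after cell attachment and incubated overnight (37C, 5% CO2). The plate reader then captured red-label fluorescence, Ex/Em 540/590nm.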

SMILES | Potency [1] | Potency [2] | Potency [3] | Potency [4] | Potency [5] | Potency [6] | outcome [7] | Potency [8] | Potency [9] | outcome [10]
CC1CCCC(C)N1NC(=O)c1ccc(Cl)c(S(N)(=O)=O)c1 (centres undefined) | inactive | inactive | inactive | inactive | inactive | inactive | inactive | inactive | inactive | inactive
NC(N)=NCc1cccc(I)c1 | inactive | inactive | inactive | inactive | inactive | inactive | inactive | inactive | inactive | inactive
O=C(O)c1cc2cc(Cc3cccnc3)ccc2o1 | inactive | inactive | inactive | inactive | inactive | inactive | inactive | inactive | inactive | inactive
CC(C)[C@H](NC(=O)[C@H](CC(=O)O)NC(=O)[C@H](CCCCN)NC(=O)[C@@H](N)CCCN=C(N)N)C(=O)N[C@@H](Cc1ccc(O)cc1)C(=O)O (H-RKDVY-OH) | inactive | inactive | inactive | inactive | inactive | inactive | inactive | inactive | inactive | inactive
NC(=O)[C@@H]1CCCN1C(=O)[C@H](Cc1cnc[nH]1)NC(=O)[C@@H]1CCC(=O)N1 | inactive | inactive | inactive | inactive | inactive | inactive | inactive | inactive | inactive | inactive
CO/N=C(\C(=O)N[C@@H]1C(=O)N2C(C(=O)[O-])=C(C[n+]3ccc(N)n3CCO)CS[C@H]12)c1csc(N)n1 | inactive | inactive | inactive | inactive | inactive | inactive | inactive | inactive | inactive | inactive
CCCCCCCCCCCCCC(=O)OCC(COP(=O)([O-])OCC[N+](C)(C)C)OC(=O)CCCCCCCCCCCCC (centres undefined) | inactive | inactive | inactive | inactive | inactive | inactive | inactive | inactive | inactive | inactive
CC[C@@H](C)[C@@H](N)C1=N[C@H](C(=O)N[C@@H](CC(C)C)C(=O)N[C@@H](CCC(=O)O)C(=O)N[C@@H](C(=O)N[C@@H]2CCCCNC(=O)[C@@H](CC(N)=O)NC(=O)[C@@H](CC(=O)O)NC(=O)[C@@H](Cc3cnc[nH]3)NC(=O)[C@@H](Cc3ccccc3)NC(=O)[C@@H]([C@H](C)CC)NC(=O)[C@@H](CCCN)NC2=O)[C@@H](C)CC)CS1 (X1-LE[d(aIle)][dK][dOrn][dI][dF][dH][dD][dN]; lactam 4-C) | inactive | inactive | inactive | inactive | inactive | inactive | inactive | inactive | inactive | inactive
COC(=O)[C@H]1[C@H]2C[C@H]3c4[nH]c5ccccc5c4CCN3C[C@H]2CC[C@@H]1O | inactive | inactive | inactive | inactive | inactive | inactive | inactive | inactive | inactive | inactive
c1ccc(-n2cnnn2)cc1 | inactive | inactive | inactive | inactive | inactive | inactive | inactive | inactive | inactive | inactive
CC1=C(/C=C/C(C)=C/C=C/C(C)=C/C=C/C=C(C)/C=C/C=C(C)/C=C/C2=C(C)CCCC2(C)C)C(C)(C)CCC1 | inactive | inactive | inactive | inactive | inactive | inactive | inactive | inactive | inactive | inactive
CNCC(=O)N[C@@H](CCCN=C(N)N)C(=O)N[C@H](C(=O)N[C@@H](Cc1ccc(O)cc1)C(=O)N[C@H](C(=O)N[C@@H](Cc1cnc[nH]1)C(=O)N1CCC[C@H]1C(=O)N[C@@H](C)C(=O)O)C(C)C)C(C)C | inactive | inactive | inactive | inactive | inactive | inactive | inactive | inactive | inactive | inactive
C/C(=C\C(=O)OCCCCCCCCC(=O)O)C[C@@H]1OC[C@H](C[C@@H]2O[C@H]2[C@@H](C)[C@H](C)O)[C@@H](O)[C@H]1O | inactive | inactive | inactive | inactive | inactive | inactive | inactive | inactive | inactive | inactive
CC/C=C\C/C=C\C/C=C\C/C=C\C/C=C\CCCC(=O)O | inactive | inactive | inactive | inactive | inactive | inactive | inactive | inactive | inactive | inactive
COC1[C@@H](O[C@@H]2O[C@H](C)[C@@H](O[C@H]3C[C@@](C)(O)[C@H](OC(=O)CC(C)C)[C@H](C)O3)[C@H](N(C)C)[C@H]2O)[C@@H](CC=O)C[C@@H](C)[C@@H](O)/C=C/C=C/C[C@@H](C)OC(=O)C[C@H]1OC(C)=O (some centres undefined) | inactive | inactive | inactive | inactive | inactive | inactive | inactive | inactive | inactive | inactive
NC(N)=NCC1COC2(CCCCC2)O1 (centres undefined) | inactive | inactive | inactive | inactive | inactive | inactive | inactive | inactive | inactive | inactive
NCC(O)CC(=O)O (centres undefined) | inactive | inactive | inactive | inactive | inactive | inactive | inactive | inactive | inactive | inactive
CCN(CC)CCNC(=O)c1ccc(NS(C)(=O)=O)cc1 | inactive | inactive | inactive | inactive | inactive | inactive | inactive | inactive | inactive | inactive
COC(=O)C[C@](O)(CCCC(C)(C)O)C(=O)O[C@@H]1C(OC)=CC23CCCN2CCc2cc4c(cc2[C@H]13)OCO4 (some centres undefined) | 33.5 nM (active) | inactive | inactive | 26.6 nM (active) and 23.7 nM (active) | inactive | – | inactive | inactive | inactive | inactive
